Results on 115 molecules are retold here after PubChem BioAssay AID618 (Sanford-Burnham Center for Chemical Genomics, 2007).

Molecules are shown by their SMILES. The whole screen tested about 87,000 compounds, of which about 540 (0.62%) were called active. Entries that show only a call come without a potency. How the calls were made is not given here. The full list was thinned out, with actives kept by preference. Potency and affinity values are given separately.

This experiment in a line: MT1-MMP gene expression reporter suppression – cell-based, luciferase reporter, luminescence (AID 618).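 Further: actives suppress MT1-MMP promoter-driven transcription so potencies describe inhibitors.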 The settings on record: MT1-MMP promoter luciferase reporter cells. Background: Reporter assays use an easily measured gene product as a stand-in for the process of interest.
In the case of `CCCNCC(O)COc1ccccc1C(=O)CCc1ccccc1` (stereo not given), the call was active.
Then `Cc1ncsc1C(=O)Nc1nc2c(s1)CC(C)CC2` (stereo not given), with “inactive”; and `COC(=O)c1nn(-c2c(C)n(C)n(-c3ccccc3)c2=O)cc1O`, with “inactive”; and `CN1CCN(c2ccccc2NC(=O)c2ccc(-c3ccccc3)cc2)CC1`, with “inactive”.
On to `CSc1ccccc1C(=O)Nc1nccs1`, for which the molecule was classed as inactive.
For the molecule `CCOC(=O)c1[nH]c(C)c(C(=O)OCC(=O)N2CCc3ccccc32)c1C`, the molecule was classed as inactive.
For the molecule `O=C(Nc1nc2c(s1)CCCC2)c1ccc(Br)o1`, the call was inactive.
For the molecule `CCC1CCCCN1C(=O)Cn1c(C(=O)OC)cc2ccsc21` (stereo not given), the call was inactive.
With `c1ccc(-c2n[nH]c(-c3ccccn3)n2)cc1`, the molecule was called inactive.
With `Cc1cccc(-n2ncc3c(N4CCN(c5nc(C)cc(C)n5)CC4)ncnc32)c1`, the molecule was called inactive.
Regarding `FC(F)(F)c1cc(-c2ccco2)nc(-n2nnc3ccccc32)n1`, the outcome was inactive.
Then `O=c1c2ccccc2cnn1-c1ccc(Cl)cc1`, with “inactive”; and `CSCCC1C(=O)OC2(C)CC(C)(C)NC(=S)N12` (stereo not given), with “inactive”.
As to `Cc1sc2ncnc(Oc3ccc(-n4ccnc4)cc3)c2c1C`, the call was inactive.
As to `Cc1ccc(C)c(-c2nc3cc(N)ccc3o2)c1`, the molecule was called inactive.
Then `O=C(CSc1nnc(-c2ccncc2)n1Cc1ccco1)N1c2ccccc2Sc2ccc(Cl)cc21`, with “inactive”; and `O=C(CSC1=NCCS1)N1CCOCC1`, with “inactive”.
Consider `O=C(O)c1ccccc1C(=O)N1CCN(c2cccc(Cl)c2)CC1`, for which the molecule was classed as inactive.
For the molecule `Cc1ccc2nc3n(c(=O)c2c1)CCCCC3`, the result was inactive.
With `CC(C)n1nnnc1C(c1ccc(F)cc1)N1CCN(C2CCCC2)CC1` (stereo not given), the result was inactive.
Then `COc1ccccc1C(=O)N1CCN(c2cccc(Cl)c2)CC1`, with “inactive”; and `COc1ccc(S(=O)(=O)Cc2ccc(C(=O)N3CCN(c4cccc(C)c4)C(C)C3)o2)cc1` (stereo not given), with “active”.
Then `CCOC(=O)c1c(C)c(C(=O)Nc2ccc3c(c2)OCO3)c(C)n1C`, with “inactive”; and `Cc1ccc(-n2ncc3c(=O)[nH]c(SCC(=O)N4CCC(C)CC4)nc32)cc1C`, with “inactive”.
Regarding `Clc1ccc(-c2nc3n(n2)Cc2ccccc2-3)cc1`, the outcome was inactive.
As for `COc1cc(OC)cc(-c2nc3ccccc3s2)c1`, the call was inactive.
With `Cn1ccnc1SCc1cn2ccccc2n1`, the call was inactive.
As to `Cc1cccc(OCC(=O)Nc2ccc3c(c2)OCO3)c1C`, the call was inactive.
Consider `c1ccc(OCCSc2nnnn2-c2ccccc2)cc1`, for which the molecule was called inactive.
In the case of `CC(C)=C1SC(N2CCN(Cc3ccccc3)CC2)=NC1=O`, the result was inactive.
On to `Cc1nc2cc(NC(=O)N3c4ccccc4CC3C)ccc2o1` (stereo not given), for which the call was inactive.
On to `O=C1COc2ccc(C(=O)COC(=O)Cn3cnc4ccccc43)cc2N1`, for which the result was inactive.
Then `Cc1oc(-c2nc3ccccc3n2C)cc1C(=O)c1ccccc1`, with “active”; and `CCc1cccc(CC)c1NC(=O)CN1CC(C)SC1=NC1CCCCC1` (stereo not given), with “inactive”.
For `CCOC(=O)C1CCCN(c2ncnc3c2[nH]c2cccc(OC)c23)C1` (stereo not given), the molecule was called inactive.
Consider `CCC(C)NC(=O)Nc1ccc2c(c1)N(C)C(=O)c1ccccc1S2` (stereo not given), for which the outcome was inactive.
Then `CCOc1ccccc1NC(=O)C1CCCN(C(=O)NCc2ccccc2)C1` (stereo not given), with “inactive”.
In the case of `CCCC1=Nc2cc(C(=O)NCCCOC(C)C)ccc2Sc2ccccc21`, the call was inactive.
Consider `COc1ccccc1N(CC(=O)NC1CCCC1)C(=O)CCC(=O)Nc1cc(C)on1`, for which the result was inactive.
On to `COC(=O)c1ccccc1S(=O)(=O)Nc1ccc(OC)nc1`, for which the molecule was called inactive.
Then `O=C(NC1=NCCS1)C1COc2ccccc2O1` (stereo not given), with “active”; and `Nc1nc(Nc2cccc(F)c2)nc2ccccc12`, with “inactive”.
Then `CCC(C(=O)c1ccc(O)cc1)c1ccccc1` (stereo not given), with “inactive”.
In the case of `CCN(CC)S(=O)(=O)c1ccc2nc(NC(=O)c3cccs3)sc2c1`, the result was inactive.
`Cn1cc(C(=O)c2ccccc2)cc1-c1nc2ccccc2n1C`: the outcome was inactive.
Turning to `CCC(CO)Nc1ncnc2c1cnn2-c1ccc(OC)cc1` (stereo not given), the molecule was classed as inactive.
Consider `COC(=O)CSc1nc(-c2ccc(F)cc2)cc(C(F)(F)F)n1`, for which the molecule was called inactive.
Consider `CCN(CC)CCCNC(=O)c1[nH]c(C)c(C(=O)NC2CCCCC2)c1C`, for which the result was inactive.
With `COc1cccc(-n2nnc3c(=O)n(Cc4c(F)cccc4Cl)cnc32)c1`, the call was inactive.
`c1nc(N2CCOCC2)c2[nH]cnc2n1`: the result was inactive.
For the molecule `CCCC(=O)Nc1nnc(-c2cccc(OCC)c2)s1`, the outcome was inactive.
Consider `CCn1ncc(Br)c1C(=O)Nc1ccc(C(=O)OC(C)C)cc1`, for which the call was inactive.
With `COC(=O)c1sc(NC(=O)c2ccc(OC)cc2OC)nc1C`, the molecule was called active.
For `Cc1ccc(C)c(N(CC(=O)NC2CCCCC2)C(=O)CCC(=O)Nc2ccccn2)c1`, the outcome was inactive.
Take `COc1ccc(OC)c(C(C)NC=O)c1` (stereo not given): the outcome was inactive.
Then `COc1ccc(C(=O)/C=C/Nc2cccc(C)n2)cc1OC`, with “inactive”; and `CCn1c(=O)c(=O)n(CC)c2cc(S(=O)(=O)Nc3cccc(OC)c3)ccc21`, with “inactive”; and `Cc1c(C(=O)OCCOC(C)C)[nH]c2c1C(=O)CC(c1ccco1)C2` (stereo not given), with “active”.
Regarding `O=C(Nc1ccc(CN2CCOCC2)cc1)c1cc2ccccc2o1`, the call was inactive.
As for `COc1ccc(-c2cc(C(F)(F)F)n3nc(C(=O)N4CCCCC4)cc3n2)cc1OC`, the molecule was classed as inactive.
With `O=C(Cn1ncc2c(=O)oc3ccccc3c21)NCCN1CCN(c2ccccc2F)CC1`, the outcome was inactive.
Consider `c1ccc(SCc2nc(-c3ccccn3)no2)cc1`, for which the result was inactive.
For `COc1ccc(OC)c(S(=O)(=O)Nc2ccc(CC(=O)O)cc2)c1`, the call was inactive.
Consider `CCOC(=O)/C(=C\c1cccnc1)C(=O)c1cc(C(C)=O)c(Nc2ccccc2)s1`, for which the molecule was classed as active.
Then `CCCCOC(=O)C1C2C=C[C@]3(CN(CCCOC)C(=O)[C@H]13)O2` (stereo not given in full), with “inactive”; and `O=C(NC1CCCCC1)NC1(C(=O)N2CCN3CCCC3C2)CCCCC1` (stereo not given), with “inactive”; and `COCCn1c(C)cc(C(=O)CSc2nncn2-c2ccccc2)c1C`, with “inactive”.
In the case of `COc1ccccc1CC(=O)N1CCN(c2cccc(C(F)(F)F)c2)CC1`, the molecule was classed as inactive.
Then `O=C(O)c1cccc(NC(=O)C2CCCO2)c1` (stereo not given), with “inactive”; and `Cc1c(NC(=O)c2cnn3c2NC(c2ccc(Br)cc2)CC3C(F)(F)F)c(=O)n(-c2ccccc2)n1C` (stereo not given), with “inactive”.
In the case of `CCOC(=O)N1CCN(C(=O)c2ccccc2Oc2ccccc2)CC1`, the molecule was called inactive.
Consider `O=C(CCn1c(=O)[nH]c2ccsc2c1=O)N1CCN(c2cccc(Cl)c2)CC1`, for which the molecule was classed as inactive.
For `COc1cc2c(cc1OC)C1Cc3ccc(OC)c(OC)c3CN1CC2` (stereo not given), the molecule was called inactive.
On to `CN(C)c1ccc(NC(=O)CN2CCN(CC(=O)Nc3ccc(F)cc3)CC2)cc1`, for which the result was inactive.
As to `CC1CC(C)CN(C(=O)CSc2nnc(-c3ccc(Cl)cc3)o2)C1` (stereo not given), the molecule was classed as inactive.
Turning to `COc1cccc(C2NC(=O)NC(C)=C2C(=O)OCCSC)c1OC` (stereo not given), the molecule was called inactive.
For the molecule `Cc1ccc(C(=O)/C=C/Nc2ccccn2)cc1`, the molecule was classed as active.
Then `CCOC(=O)c1c(C)c(C(=O)NC2CCCCC2)c(C)n1CC`, with “inactive”; and `COc1ccc(S(=O)(=O)n2nc(OC(=O)C3CCCCC3)cc2N)cc1`, with “inactive”.
On to `COc1cc(C2C(C#N)=C(N)Oc3cc(O)ccc32)cc2c1OCO2` (stereo not given), for which the outcome was inactive.
With `Clc1ccc(OCc2nc(-c3ccccn3)no2)c(Br)c1`, the molecule was classed as inactive.
As to `COc1ccc(-c2nc3ccccc3s2)cc1O`, the molecule was classed as active.
Turning to `Cn1c(=NC(=O)CCl)sc2ccccc21`, the call was active.
With `CCOc1cc(/C=N/n2cnnc2)cc(Br)c1O`, the call was inactive.
As for `COC(=O)CSc1nsc(SCC(=O)OC)n1`, the molecule was classed as inactive.
Regarding `CCc1ccc2c(c1)C(C)=CC(C)(C)N2`, the result was inactive.
Then `COc1ccc2c(c1)Sc1ccccc1N2CCN(C)C`, with “active”.
As for `Cn1cccc1C(=O)OCc1csc(-c2ccccc2)n1`, the molecule was called inactive.
Then `CCCNC(=O)Cn1cnc2sc(C(=O)NCCN(CC)CC)c(C)c2c1=O`, with “inactive”; and `O=C(Nc1nc(-c2ccccn2)cs1)C1COc2ccccc2O1` (stereo not given), with “inactive”; and `Cc1ccc2nc(-c3cccnc3)oc2c1`, with “inactive”.
Turning to `CCOC(=O)C(NC(=O)CC(C)C)(Nc1cc(C)on1)C(F)(F)F` (stereo not given), the outcome was inactive.
Then `CC(=O)NC(C1C(=O)CC(C)(C)CC1=O)(C(F)(F)F)C(F)(F)F`, with “inactive”; and `COC(=O)CSc1nnc2n1C(C)(C)Cc1ccccc1-2`, with “inactive”.
In the case of `COc1ccc(OCc2ccc(C(=O)O)cc2)cc1`, the outcome was inactive.
`c1cnc(N2CC[N+]3(CCCC3)CC2)nc1`: the molecule was classed as inactive.
Turning to `CSc1nnc(-c2ccc(S(=O)(=O)N3CCOCC3)cc2)n1CC1CCCO1` (stereo not given), the outcome was inactive.
Then `O=C(COc1ccccc1Cl)Nc1ccc(Cl)cn1`, with “inactive”; and `COc1ccccc1Oc1ccc2c(c1)C(=O)N(c1cccc(O)c1)C2=O`, with “inactive”; and `CN(CC(=O)N1CC(=O)N(CCc2ccccc2)C(=O)C1)S(=O)(=O)c1cccc2nsnc12`, with “inactive”.
Take `CCOc1ccc(NC(=O)CSc2nnc(Cn3c(=O)sc4ccccc43)n2C)cc1`: the outcome was inactive.
For the molecule `CN1/C(=C/C=N/n2cnnc2)C(C)(C)c2ccccc21`, the molecule was classed as inactive.
Then `C/C(=N\NC(=O)C1COc2ccccc2O1)c1cccs1` (stereo not given), with “inactive”; and `Cc1ccc2nc(-c3cccc(S(=O)(=O)N(C)C)c3)cn2c1`, with “inactive”; and `Cc1cc(C)cc(OCc2nc3ncc(Br)cc3[nH]2)c1`, with “inactive”.
In the case of `c1cnc(-c2nnc3n2CCCCC3)cn1`, the call was inactive.
For the molecule `CN1CCN(Cc2cc(COCc3ccccc3)c3cccnc3c2O)CC1`, the call was inactive.
`CCCCn1nnc(NC(=O)c2ccc(-c3ccccc3)cc2)n1`: the call was inactive.
Turning to `Cc1ccc(NC(=O)c2ccccc2)s1`, the result was active.
As for `CCN1CCN(c2ncnc3c2cnn3-c2ccc(Cl)cc2)CC1`, the result was inactive.
For `O=C(COC(=O)c1cccs1)c1ccccc1`, the molecule was classed as inactive.
Then `COc1cc(C2C(C#N)=C(C)NC3=C2C(=O)CC(C)(C)C3)cc(OC)c1O` (stereo not given), with “inactive”; and `Cc1ccc(C(=O)c2nocc2C(=O)c2cccs2)cc1`, with “inactive”.
Then `O=C1C(=O)c2ccc(-c3ccccc3)cc2-c2ccccc21`, with “inactive”.
With `Cc1ccc(SCc2nc(-c3ccccn3)no2)cc1`, the call was inactive.
